Assay outcomes as filed in PubChem BioAssay.
MCL1-BIM inh – inhibitors of MCL1 binding to BIM-BH3, primary screen, biochemical, fluorescence polarization. Induced myeloid leukemia cell differentiation protein Mcl-1 (Homo sapiens), Q07820. 320,000 compounds, 0.68% hits. GST-MCL1 / FITC-Bim-BH3 fluorescence polarization. inhibition, % at 10.9 µM;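 active means inhibition above the mean inhibition of all tested compounds plus 3 SD, set per campaign, cut at about 40% in these data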;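 further: higher means more loss of mP so more displacement of Bim peptide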
Target sequence (Q07820 whole entry, looked up): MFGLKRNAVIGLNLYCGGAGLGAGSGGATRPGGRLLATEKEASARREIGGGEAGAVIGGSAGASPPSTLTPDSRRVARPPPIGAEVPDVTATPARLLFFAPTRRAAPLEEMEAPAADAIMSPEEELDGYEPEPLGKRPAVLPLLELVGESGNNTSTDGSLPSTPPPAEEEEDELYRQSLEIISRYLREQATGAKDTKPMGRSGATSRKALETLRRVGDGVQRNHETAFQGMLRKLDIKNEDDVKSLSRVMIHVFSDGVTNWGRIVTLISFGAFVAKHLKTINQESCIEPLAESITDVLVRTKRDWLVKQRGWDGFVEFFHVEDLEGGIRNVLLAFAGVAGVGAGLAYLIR
Mcl1 Bid PPI – Mcl-1/Bid binding inhibitors, primary screen, biochemical, TR-FRET, 1536-well; inhibition, % at 21.7 µM; 220,000 compounds, 0.97% hits; Induced myeloid leukemia cell differentiation protein Mcl-1 (Homo sapiens), Q07820; AID 1021, 2008; TR-FRET Mcl-1/Bid-Dy647 peptide binding;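 active means compounds that cut the binding signal by more than half at the single screening dose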;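 further: His-tagged Mcl-1 with europium anti-His antibody binding Bid BH3 peptide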
Mcl1-Noxa inh – Mcl-1/Noxa binding inhibitors, primary screen, biochemical, TR-FRET, 1536-well. Induced myeloid leukemia cell differentiation protein Mcl-1 (Homo sapiens), Q07820. TR-FRET Mcl-1/Noxa peptide binding, 2 h. inhibition, % at 21.7 µM. 220,000 compounds, 1.5% hits. AID 1022, 2008;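 active means compounds that cut the protein-peptide binding signal by more than 50% relative to plate controls in a single-dose test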;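 further: His-tagged Mcl-1 with rhodamine Noxa BH3 peptide and terbium anti-His antibody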
GLD-1 RNA inh – GLD-1/TGE RNA complex disruptors, primary screen, biochemical, fluorescence polarization. purified GLD-1 + fluorescein TGE RNA. inhibition, % at 5.96 µM. 320,000 compounds, 0.44% hits;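 active means percent inhibition above a per-plate cutoff, the plate mean of test compounds plus 3 SD, cut at about 30% in these data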
Bcl-xL primary – inhibitors of human Bcl-xL, primary screen, biochemical, fluorescence polarization, HTS; Bcl-2-like protein 1 (Homo sapiens), Q07817; GST-Bcl-xL / FITC-Bim BH3 peptide fluorescence polarization; inhibition, % at 10.9 µM; 320,000 compounds, 0.7% hits; AID 2129, 2009;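 active means inhibition above the mean of all tested compounds plus 3 SD, cutoff set per campaign, cut at about 30% in these data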;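 further: inhibitors lower millipolarization by displacing the labeled peptide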
Mcl-1 Bim block – inhibitors of Bim peptide binding to Mcl-1, primary screen, biochemical, bead-based flow cytometry, multiplex. Induced myeloid leukemia cell differentiation protein Mcl-1 (Homo sapiens), Q07820. inhibition, % at 10 µM. 190,000 compounds, 0.1% hits. AID 1009, 2008. Bim peptide-Mcl-1 binding; in the data active means inhibition above about 40%
Hits are given with their value; – = inactive; · = no result shown. Compounds with a hit are over-represented: about 2.3% of the library has one in this group of screens.

SMILES | MCL1-BIM inh | Mcl1 Bid PPI | Mcl1-Noxa inh | GLD-1 RNA inh | Bcl-xL primary | Mcl-1 Bim block
Cc1c2cnn(CC(=O)Nc3c(F)c(F)cc(F)c3F)c(=O)c2c(C)n1Cc1ccccc1F | 41 | – | – | – | 35 | –
O=C(CN1CCN(CCN2C(=O)c3cccc4cccc(c34)C2=O)CC1)c1ccc(F)cc1 | – | 98 | – | – | – | –
Cc1ccc(S(=O)(=O)Nc2nc3ccccc3nc2Nc2cccc(S(=O)(=O)N3CCCC3)c2)cc1 | – | – | – | – | 37 | –
CC(=O)c1cccc(S(=O)(=O)N2CCn3cccc3C2C)c1 (centres undefined) | 40 | · | · | – | 33 | ·
O=S(=O)(NCC(c1ccco1)N1CCc2ccccc2C1)c1ccc(Br)cc1 (centres undefined) | – | · | · | – | – | ·
CCCC(=O)Nc1nnc(S(=O)(=O)N(CC(C)C)c2ccccc2)s1 | – | · | · | – | – | ·
COc1ccc(S(=O)(=O)NCCCN2CCCC2=O)cc1OC | – | · | · | – | – | ·
Cc1ccc(C(=O)Nc2ccc(N3CCCCC3)cc2)cc1 | · | · | · | – | · | ·
O=C(/C=C/c1ccncc1)c1ccc(NC(=O)c2ccccc2F)cc1 | – | 51.5 | – | – | – | –
O=c1cc(CO)oc(C(Nc2ccccn2)c2cccc(F)c2)c1O (centres undefined) | – | – | 52 | – | – | –
Cc1ccc(CN(C)C2CCN(C)CC2)cc1 | – | · | · | – | – | ·
Cc1ccc(S(=O)(=O)N2CCOCC(=O)NCCOCCNC(=O)COCC2)cc1 | · | – | – | · | · | –
CC(=O)[C@@H]1[C@@H]2C(=O)N(Cc3ccccc3)C(=O)[C@@H]2C2c3ccccc3C=CN21 (some centres undefined) | 50 | – | – | 39 | 46 | –
Cc1c(NC(=O)COC(=O)c2cc(-c3ccc(-c4ccccc4)cc3)nc3ccccc23)c(=O)n(-c2ccccc2)n1C | – | 81.7 | – | – | – | –
Cc1ccc(C)c(NC2=C(Cl)C(=O)OC2OC(=O)c2ccco2)c1 (centres undefined) | – | – | 57 | – | – | –
O=C1CC(N2CCN(S(=O)(=O)c3ccccc3)CC2)C(=O)N1c1ccccc1 (centres undefined) | – | – | 92 | – | – | ·
C#CCn1cc(/C=N/NC(=O)COc2cccc3cccnc23)c2ccccc21 | – | 86 | 70 | – | – | –
Cc1ccc(NC(=O)CN2C(=O)S/C(=C\c3cc(Cl)c(OCC(=O)O)c(Cl)c3)C2=O)cc1 | – | · | · | – | – | ·
Cc1c(C(=O)Oc2ccc(-c3cnc4ccccc4n3)cc2)cccc1[N+](=O)[O-] | – | – | 67 | – | – | –
CN=C(c1ccco1)n1c(=S)nc(-c2ccco2)n(C)c1=S | – | – | – | – | 33 | –
COc1ccc2nc3ccccc3nc2c1 | – | – | – | – | 35 | –
CC(C(=O)Nc1ccccn1)N1C(=O)c2ccccc2S1(=O)=O (centres undefined) | – | · | · | – | – | ·
CC(=O)C1=C(C)NC(=O)NC1c1ccc(Cl)cc1 (centres undefined) | – | – | 54 | – | – | –
CN(C)Cc1cc(C(C)(C)C)cc(C(C)(C)C)c1O | – | – | – | – | – | ·
CC1SC(c2ccc(F)cc2)N(CCc2ccccc2)C1=O (centres undefined) | – | · | · | – | – | ·
SMILES | MCL1-BIM inh | Mcl1 Bid PPI | Mcl1-Noxa inh | GLD-1 RNA inh | Bcl-xL primary | Mcl-1 Bim block
C/C(=N/NC(=O)c1ccccn1)c1ccc(O)cc1 | – | 96 | – | – | – | ·
O=[N+]([O-])c1cccc(-c2cn3nc(-c4ccccc4)c(-c4ccccc4)nc3n2)c1 | – | – | – | – | – | ·
OC(CNCCc1ccc(Cl)cc1)COc1cc(Cl)ccc1Cl (centres undefined) | – | · | · | – | – | ·
COc1ccc(-c2csc(NC(=S)NC(=O)c3cccs3)n2)cc1OC | · | – | 82 | · | · | –
COc1ccc2nc(Nc3nc(CSc4nc5ccccc5[nH]4)cc(=O)[nH]3)nc(C)c2c1 | – | 56 | – | – | – | –
C=CCN(CC=C)C(=S)NC(=O)Cc1cccc2ccccc12 | – | – | 62 | – | – | –
